# From paper PMC7862700, “An all-to-all approach to the identification of sequence-specific readers for epigenetic DNA modifications on cytosine”
# Key:
# Experiment in all cases: DAPPL (digital affinity profiling via proximity ligation, sequencing); 10 mM Tris-HCl pH 7.5, 50 mM NaCl, 1 mM DTT, 4% glycerol, room temperature, 30 min; GST-TFs on glutathione beads, 16-mer random dsDNA library, 0.1% formaldehyde crosslink after washing; high values mean tight binding
# FLI1 = target: T1, FLI1 (Homo sapiens, UniProt Q01543 1-452); conditions: protein: recombinant; tags: N-terminal GST; dsDNA, one strand shown
# T1 sequence: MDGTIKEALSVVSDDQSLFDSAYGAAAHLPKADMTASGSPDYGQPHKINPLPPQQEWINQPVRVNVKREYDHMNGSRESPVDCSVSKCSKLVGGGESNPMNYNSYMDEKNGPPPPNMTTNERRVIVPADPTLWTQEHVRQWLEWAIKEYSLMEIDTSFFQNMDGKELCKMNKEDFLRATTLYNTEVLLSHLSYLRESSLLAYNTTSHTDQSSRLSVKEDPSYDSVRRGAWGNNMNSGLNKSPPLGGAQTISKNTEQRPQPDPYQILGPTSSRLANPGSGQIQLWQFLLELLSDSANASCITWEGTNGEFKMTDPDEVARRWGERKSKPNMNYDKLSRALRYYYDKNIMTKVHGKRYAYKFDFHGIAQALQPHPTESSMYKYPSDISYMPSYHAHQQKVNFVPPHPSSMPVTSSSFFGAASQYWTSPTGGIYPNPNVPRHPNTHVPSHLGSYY
# Procedure, shortened: (§1)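 Pools were built from human transcription factors expressed in yeast as GST fusions, captured on glutathione beads and DNA-barcoded, along with a tag-only sample. Incubation with 200 nmole of a 16-mer random double-stranded DNA library lasted 30 min at room temperature in Tris/NaCl/DTT/glycerol buffer, and was followed by washing, 0.1% formaldehyde crosslinking, proximity ligation, PCR amplification and Illumina NextSeq500 sequencing. Binding signal is the quotient of each hexamer's read frequency for a factor and its frequency for the tag-only sample.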
# ELK1 = target: T2, ELK1 (Homo sapiens, UniProt P19419 1-428); conditions: protein: recombinant; tags: N-terminal GST; dsDNA, one strand shown
# T2 sequence: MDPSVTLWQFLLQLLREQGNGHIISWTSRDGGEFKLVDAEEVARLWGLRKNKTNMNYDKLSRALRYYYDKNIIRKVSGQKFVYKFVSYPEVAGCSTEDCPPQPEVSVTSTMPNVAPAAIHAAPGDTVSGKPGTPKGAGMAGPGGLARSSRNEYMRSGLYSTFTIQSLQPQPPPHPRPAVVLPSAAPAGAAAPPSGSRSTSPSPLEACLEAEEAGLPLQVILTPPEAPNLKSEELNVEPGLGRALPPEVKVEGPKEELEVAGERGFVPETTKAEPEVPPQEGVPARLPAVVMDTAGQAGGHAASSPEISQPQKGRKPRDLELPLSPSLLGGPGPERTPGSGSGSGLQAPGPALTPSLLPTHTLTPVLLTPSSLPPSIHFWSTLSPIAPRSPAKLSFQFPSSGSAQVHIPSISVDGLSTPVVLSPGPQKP
# Procedure, shortened: as §1
# GABPA = target: T3, GABPA (Homo sapiens, UniProt Q06546 1-454); conditions: protein: recombinant; tags: N-terminal GST; dsDNA, one strand shown
# T3 sequence: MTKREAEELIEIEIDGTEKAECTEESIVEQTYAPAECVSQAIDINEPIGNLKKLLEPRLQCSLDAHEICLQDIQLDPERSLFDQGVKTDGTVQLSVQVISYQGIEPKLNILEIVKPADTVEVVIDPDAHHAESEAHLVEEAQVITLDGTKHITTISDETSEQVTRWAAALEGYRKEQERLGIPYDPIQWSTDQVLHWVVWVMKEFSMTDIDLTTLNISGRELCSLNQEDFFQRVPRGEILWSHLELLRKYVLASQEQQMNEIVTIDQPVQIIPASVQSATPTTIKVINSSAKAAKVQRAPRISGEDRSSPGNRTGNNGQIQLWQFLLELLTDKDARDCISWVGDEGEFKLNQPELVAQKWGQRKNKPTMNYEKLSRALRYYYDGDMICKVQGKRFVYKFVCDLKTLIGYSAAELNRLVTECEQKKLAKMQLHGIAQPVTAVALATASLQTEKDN
# Procedure, shortened: as §1
# ERG = target: T4, ERG (Homo sapiens, UniProt P11308 1-479); conditions: protein: recombinant; tags: N-terminal GST; dsDNA, one strand shown
# T4 sequence: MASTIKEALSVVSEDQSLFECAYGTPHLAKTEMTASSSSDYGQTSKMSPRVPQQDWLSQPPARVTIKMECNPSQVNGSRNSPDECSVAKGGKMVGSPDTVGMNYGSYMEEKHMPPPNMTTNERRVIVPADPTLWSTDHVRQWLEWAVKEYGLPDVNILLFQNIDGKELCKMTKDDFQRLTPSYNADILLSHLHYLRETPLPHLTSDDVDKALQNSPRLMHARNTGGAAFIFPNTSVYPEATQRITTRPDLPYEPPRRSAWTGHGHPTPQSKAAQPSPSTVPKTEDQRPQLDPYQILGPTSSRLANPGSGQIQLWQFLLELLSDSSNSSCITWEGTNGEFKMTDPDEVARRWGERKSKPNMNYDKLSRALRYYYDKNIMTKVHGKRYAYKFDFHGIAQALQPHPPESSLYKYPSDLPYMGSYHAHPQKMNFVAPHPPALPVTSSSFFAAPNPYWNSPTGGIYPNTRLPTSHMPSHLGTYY
# Procedure, shortened: as §1
# ELF1 = ELF1 (Homo sapiens, UniProt P32519 1-619); conditions: protein: recombinant; tags: N-terminal GST; dsDNA, one strand shown
# Chain of ELF1 (P32519 whole entry): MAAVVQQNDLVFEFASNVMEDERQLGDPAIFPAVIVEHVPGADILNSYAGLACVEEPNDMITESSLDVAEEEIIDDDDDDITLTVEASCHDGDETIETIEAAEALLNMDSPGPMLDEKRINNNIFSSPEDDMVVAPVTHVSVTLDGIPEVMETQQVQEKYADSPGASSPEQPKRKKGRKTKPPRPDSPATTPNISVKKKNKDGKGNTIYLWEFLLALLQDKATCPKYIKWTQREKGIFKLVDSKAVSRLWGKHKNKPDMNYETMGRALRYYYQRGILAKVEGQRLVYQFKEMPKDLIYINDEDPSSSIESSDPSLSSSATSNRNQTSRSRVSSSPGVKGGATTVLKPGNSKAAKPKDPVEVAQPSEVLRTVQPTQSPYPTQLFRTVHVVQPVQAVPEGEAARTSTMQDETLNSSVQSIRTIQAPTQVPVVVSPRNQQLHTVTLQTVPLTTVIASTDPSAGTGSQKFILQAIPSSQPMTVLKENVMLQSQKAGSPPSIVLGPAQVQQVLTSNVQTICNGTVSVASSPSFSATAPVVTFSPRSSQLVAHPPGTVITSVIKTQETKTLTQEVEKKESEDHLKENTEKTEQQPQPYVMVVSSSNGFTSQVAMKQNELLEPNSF
# Procedure, shortened: as §1
# EHF = target: T5, EHF (Homo sapiens, UniProt Q9NZC4 1-300); conditions: protein: recombinant; tags: N-terminal GST; dsDNA, one strand shown
# T5 sequence: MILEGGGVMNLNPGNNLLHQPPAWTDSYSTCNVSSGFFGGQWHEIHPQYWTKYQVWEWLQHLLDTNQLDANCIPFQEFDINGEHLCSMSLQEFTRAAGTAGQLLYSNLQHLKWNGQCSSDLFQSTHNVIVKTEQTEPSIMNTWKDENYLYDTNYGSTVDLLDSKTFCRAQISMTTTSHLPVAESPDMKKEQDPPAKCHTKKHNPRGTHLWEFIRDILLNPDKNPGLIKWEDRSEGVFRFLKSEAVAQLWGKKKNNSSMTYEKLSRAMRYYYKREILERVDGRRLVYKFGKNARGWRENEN
# Procedure, shortened: as §1
# SPI1 = SPI1 (Homo sapiens, UniProt P17947 1-270); conditions: protein: recombinant; tags: N-terminal GST; dsDNA, one strand shown
# Procedure, shortened: as §1
# SPIB = SPIB (Homo sapiens, UniProt Q01892 1-262); conditions: protein: recombinant; tags: N-terminal GST; dsDNA, one strand shown
# Chain of SPIB (Q01892 whole entry): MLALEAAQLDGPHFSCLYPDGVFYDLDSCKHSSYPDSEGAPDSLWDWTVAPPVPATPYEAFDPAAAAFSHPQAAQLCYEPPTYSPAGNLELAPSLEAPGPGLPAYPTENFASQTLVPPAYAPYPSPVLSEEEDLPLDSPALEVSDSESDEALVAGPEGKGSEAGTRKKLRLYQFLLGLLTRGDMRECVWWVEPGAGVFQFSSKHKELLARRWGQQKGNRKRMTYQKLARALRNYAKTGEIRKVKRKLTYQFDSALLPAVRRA
# Procedure, shortened: as §1
# ELK3 = target: T6, ELK3 (Homo sapiens, UniProt P41970 1-407); conditions: protein: recombinant; tags: N-terminal GST; dsDNA, one strand shown
# T6 sequence: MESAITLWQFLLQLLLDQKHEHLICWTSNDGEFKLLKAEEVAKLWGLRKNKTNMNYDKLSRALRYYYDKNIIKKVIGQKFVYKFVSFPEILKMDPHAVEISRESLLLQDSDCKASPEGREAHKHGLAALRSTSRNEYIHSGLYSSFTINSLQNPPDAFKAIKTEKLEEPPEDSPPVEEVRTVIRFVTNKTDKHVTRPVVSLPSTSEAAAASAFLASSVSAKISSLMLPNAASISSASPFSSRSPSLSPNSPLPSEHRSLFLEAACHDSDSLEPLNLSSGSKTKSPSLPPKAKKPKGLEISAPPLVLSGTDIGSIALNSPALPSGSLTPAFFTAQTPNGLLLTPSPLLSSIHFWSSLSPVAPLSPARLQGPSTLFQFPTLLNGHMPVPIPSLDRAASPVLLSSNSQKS
# Procedure, shortened: as §1
# FEV = target: T7, FEV (Homo sapiens, UniProt Q99581 1-238); conditions: protein: recombinant; tags: N-terminal GST; dsDNA, one strand shown
# T7 sequence: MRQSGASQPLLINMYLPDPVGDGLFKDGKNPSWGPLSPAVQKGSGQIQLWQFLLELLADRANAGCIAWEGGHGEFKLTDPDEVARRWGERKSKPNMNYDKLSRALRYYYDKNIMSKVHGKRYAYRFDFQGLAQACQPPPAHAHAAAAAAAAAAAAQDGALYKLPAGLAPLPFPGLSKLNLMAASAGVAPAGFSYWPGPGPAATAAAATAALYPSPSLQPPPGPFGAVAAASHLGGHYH
# Procedure, shortened: as §1
# ETV5 = ETV5 (Homo sapiens, UniProt P41161 1-510); conditions: protein: recombinant; tags: N-terminal GST; dsDNA, one strand shown
# Chain of ETV5 (P41161 whole entry): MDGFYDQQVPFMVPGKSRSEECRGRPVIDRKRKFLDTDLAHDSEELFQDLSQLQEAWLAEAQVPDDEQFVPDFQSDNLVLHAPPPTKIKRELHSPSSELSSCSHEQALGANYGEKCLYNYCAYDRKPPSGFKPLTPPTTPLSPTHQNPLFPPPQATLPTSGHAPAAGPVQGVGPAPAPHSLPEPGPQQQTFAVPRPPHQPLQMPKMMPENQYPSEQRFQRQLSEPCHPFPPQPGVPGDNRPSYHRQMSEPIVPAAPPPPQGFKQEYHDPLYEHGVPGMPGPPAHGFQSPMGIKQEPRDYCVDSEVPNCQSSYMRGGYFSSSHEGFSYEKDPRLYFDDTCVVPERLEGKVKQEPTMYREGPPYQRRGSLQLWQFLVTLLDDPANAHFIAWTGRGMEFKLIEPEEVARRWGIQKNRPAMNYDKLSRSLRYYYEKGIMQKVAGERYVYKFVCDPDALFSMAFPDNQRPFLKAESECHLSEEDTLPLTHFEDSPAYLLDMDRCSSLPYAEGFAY
# Procedure, shortened: as §1
# HSF1 = HSF1 (Homo sapiens, UniProt Q00613 1-529); conditions: protein: recombinant; tags: N-terminal GST; chain copies: 3; dsDNA, one strand shown
# Chain of HSF1 (Q00613 whole entry): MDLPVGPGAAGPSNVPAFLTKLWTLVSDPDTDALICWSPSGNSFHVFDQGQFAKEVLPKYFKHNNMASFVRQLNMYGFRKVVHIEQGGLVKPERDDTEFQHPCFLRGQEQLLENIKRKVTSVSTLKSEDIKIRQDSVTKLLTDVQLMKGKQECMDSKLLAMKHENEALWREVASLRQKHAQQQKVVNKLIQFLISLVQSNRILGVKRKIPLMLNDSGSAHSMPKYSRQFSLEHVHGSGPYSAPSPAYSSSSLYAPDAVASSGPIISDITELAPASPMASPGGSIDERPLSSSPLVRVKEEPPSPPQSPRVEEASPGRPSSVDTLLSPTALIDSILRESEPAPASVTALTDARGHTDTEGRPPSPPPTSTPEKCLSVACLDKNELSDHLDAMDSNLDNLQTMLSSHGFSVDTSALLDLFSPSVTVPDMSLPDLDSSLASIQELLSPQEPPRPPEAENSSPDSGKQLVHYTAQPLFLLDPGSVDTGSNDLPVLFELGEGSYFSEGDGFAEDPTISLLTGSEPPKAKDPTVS
# Procedure, shortened: as §1
# SPIC = target: T8, SPIC (Homo sapiens, UniProt Q8N5J4 1-248); conditions: protein: recombinant; tags: N-terminal GST; dsDNA, one strand shown
# T8 sequence: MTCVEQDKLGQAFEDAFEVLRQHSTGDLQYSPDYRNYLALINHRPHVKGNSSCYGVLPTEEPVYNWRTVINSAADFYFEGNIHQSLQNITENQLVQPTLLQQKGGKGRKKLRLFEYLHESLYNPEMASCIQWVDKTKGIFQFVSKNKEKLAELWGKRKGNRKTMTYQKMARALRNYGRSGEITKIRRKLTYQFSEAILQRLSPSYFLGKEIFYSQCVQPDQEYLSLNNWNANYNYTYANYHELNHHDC
# Procedure, shortened: as §1
# ELF4 = ELF4 (Homo sapiens, UniProt Q99607 1-663); conditions: protein: recombinant; tags: N-terminal GST; dsDNA, one strand shown
# Chain of ELF4 (Q99607 whole entry): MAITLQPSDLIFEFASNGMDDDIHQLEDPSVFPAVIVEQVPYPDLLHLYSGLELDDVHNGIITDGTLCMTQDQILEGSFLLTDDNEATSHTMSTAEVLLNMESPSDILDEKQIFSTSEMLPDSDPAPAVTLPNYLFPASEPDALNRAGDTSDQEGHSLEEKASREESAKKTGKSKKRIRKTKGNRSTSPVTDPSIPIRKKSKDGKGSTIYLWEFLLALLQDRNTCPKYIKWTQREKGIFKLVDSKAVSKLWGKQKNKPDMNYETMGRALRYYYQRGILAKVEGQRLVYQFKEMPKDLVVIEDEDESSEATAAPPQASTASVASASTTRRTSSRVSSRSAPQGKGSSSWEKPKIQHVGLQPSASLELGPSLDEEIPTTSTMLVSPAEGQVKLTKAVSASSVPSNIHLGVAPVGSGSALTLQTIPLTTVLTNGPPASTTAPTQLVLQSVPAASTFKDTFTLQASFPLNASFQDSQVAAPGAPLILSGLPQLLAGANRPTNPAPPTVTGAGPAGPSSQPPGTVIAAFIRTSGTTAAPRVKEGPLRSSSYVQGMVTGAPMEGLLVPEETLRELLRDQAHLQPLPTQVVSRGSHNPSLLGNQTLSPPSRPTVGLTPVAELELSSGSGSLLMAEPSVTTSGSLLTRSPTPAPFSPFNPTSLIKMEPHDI
# Procedure, shortened: as §1
# ELK4 = target: T9, ELK4 (Homo sapiens, UniProt P28324-2 1-405); conditions: protein: recombinant; tags: N-terminal GST; dsDNA, one strand shown
# T9 sequence: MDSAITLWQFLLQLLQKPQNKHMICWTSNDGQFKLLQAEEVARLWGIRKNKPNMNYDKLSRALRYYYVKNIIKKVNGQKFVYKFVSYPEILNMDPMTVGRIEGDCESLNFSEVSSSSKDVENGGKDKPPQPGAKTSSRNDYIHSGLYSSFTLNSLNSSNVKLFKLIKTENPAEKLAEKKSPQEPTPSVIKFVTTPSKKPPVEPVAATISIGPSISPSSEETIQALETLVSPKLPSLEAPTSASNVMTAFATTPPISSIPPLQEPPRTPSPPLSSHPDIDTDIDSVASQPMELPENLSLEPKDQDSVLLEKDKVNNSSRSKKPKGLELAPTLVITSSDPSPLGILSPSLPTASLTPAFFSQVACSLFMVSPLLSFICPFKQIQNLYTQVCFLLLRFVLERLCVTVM
# Procedure, shortened: as §1
# ETV2 = target: T10, ETV2 (Homo sapiens, UniProt O00321 1-342); conditions: protein: recombinant; tags: N-terminal GST; dsDNA, one strand shown
# T10 sequence: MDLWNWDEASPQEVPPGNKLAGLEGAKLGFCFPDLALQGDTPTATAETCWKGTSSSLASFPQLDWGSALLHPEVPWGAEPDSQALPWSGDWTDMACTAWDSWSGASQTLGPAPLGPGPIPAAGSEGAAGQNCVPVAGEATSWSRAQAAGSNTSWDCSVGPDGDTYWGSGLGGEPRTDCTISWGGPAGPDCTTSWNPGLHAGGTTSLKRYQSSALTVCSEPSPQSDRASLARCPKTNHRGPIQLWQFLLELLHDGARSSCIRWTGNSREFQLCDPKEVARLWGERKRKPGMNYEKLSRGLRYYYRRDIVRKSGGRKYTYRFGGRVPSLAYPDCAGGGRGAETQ
# Procedure, shortened: as §1
# ELF3 = target: T11, ELF3 (Homo sapiens, UniProt P78545 1-371); conditions: protein: recombinant; tags: N-terminal GST; dsDNA, one strand shown
# T11 sequence: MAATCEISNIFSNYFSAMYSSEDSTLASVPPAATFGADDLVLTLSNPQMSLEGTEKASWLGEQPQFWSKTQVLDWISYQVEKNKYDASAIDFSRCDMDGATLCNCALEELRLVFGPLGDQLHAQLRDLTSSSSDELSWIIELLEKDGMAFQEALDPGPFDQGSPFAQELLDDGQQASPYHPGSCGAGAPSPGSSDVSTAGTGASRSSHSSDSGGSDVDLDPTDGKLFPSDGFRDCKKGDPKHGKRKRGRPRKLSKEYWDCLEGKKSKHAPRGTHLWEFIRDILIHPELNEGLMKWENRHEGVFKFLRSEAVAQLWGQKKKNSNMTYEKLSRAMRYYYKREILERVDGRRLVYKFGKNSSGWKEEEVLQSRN
# Procedure, shortened: as §1
# CRX = CRX (Homo sapiens, UniProt O43186 1-299); conditions: protein: recombinant; tags: N-terminal GST; dsDNA, one strand shown
# Chain of CRX (O43186 whole entry): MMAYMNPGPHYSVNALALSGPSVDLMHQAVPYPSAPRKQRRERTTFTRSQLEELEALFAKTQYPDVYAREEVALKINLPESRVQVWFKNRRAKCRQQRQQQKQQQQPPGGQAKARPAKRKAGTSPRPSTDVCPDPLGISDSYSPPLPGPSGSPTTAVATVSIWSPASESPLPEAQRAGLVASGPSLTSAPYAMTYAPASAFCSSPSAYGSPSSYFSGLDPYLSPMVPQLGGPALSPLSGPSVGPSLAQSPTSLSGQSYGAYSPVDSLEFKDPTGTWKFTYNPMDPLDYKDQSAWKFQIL
# Procedure, shortened: as §1
# ETV1 = ETV1 (Homo sapiens, UniProt P50549 1-477); conditions: protein: recombinant; tags: N-terminal GST; dsDNA, one strand shown
# Chain of ETV1 (P50549 whole entry): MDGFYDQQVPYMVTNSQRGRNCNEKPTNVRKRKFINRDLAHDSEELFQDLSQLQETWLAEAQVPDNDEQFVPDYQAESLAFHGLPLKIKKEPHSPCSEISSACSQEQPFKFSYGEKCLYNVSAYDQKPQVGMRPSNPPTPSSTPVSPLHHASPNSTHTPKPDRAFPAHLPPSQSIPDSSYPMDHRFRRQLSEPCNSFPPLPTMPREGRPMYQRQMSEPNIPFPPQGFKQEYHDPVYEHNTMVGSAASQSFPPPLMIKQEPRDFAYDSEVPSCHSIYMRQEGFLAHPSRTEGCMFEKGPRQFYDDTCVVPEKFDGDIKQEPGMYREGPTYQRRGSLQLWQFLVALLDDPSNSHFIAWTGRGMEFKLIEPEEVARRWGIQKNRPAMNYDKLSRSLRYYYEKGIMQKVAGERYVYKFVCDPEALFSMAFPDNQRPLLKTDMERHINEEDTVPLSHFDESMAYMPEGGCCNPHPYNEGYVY
# Procedure, shortened: as §1
sequence,measurement,setting,value
CTAAAC,binding signal,FLI1,"1.24 fold enrichment (6-mer frequency, TF over GST control)"
same,binding signal,ELK1,"1.18 fold enrichment (6-mer frequency, TF over GST control)"
same,binding signal,GABPA,"1.23 fold enrichment (6-mer frequency, TF over GST control)"
same,binding signal,ERG,"1.23 fold enrichment (6-mer frequency, TF over GST control)"
same,binding signal,ELF1,"1.24 fold enrichment (6-mer frequency, TF over GST control)"
same,binding signal,EHF,"1.18 fold enrichment (6-mer frequency, TF over GST control)"
same,binding signal,SPI1,"1.17 fold enrichment (6-mer frequency, TF over GST control)"
same,binding signal,SPIB,"1.19 fold enrichment (6-mer frequency, TF over GST control)"
same,binding signal,ELK3,"1.2 fold enrichment (6-mer frequency, TF over GST control)"
same,binding signal,FEV,"1.21 fold enrichment (6-mer frequency, TF over GST control)"
same,binding signal,ETV5,"1.18 fold enrichment (6-mer frequency, TF over GST control)"
same,binding signal,HSF1,"1.26 fold enrichment (6-mer frequency, TF over GST control)"
same,binding signal,SPIC,"1.18 fold enrichment (6-mer frequency, TF over GST control)"
same,binding signal,ELF4,"1.26 fold enrichment (6-mer frequency, TF over GST control)"
same,binding signal,ELK4,"1.26 fold enrichment (6-mer frequency, TF over GST control)"
same,binding signal,ETV2,"1.33 fold enrichment (6-mer frequency, TF over GST control)"
same,binding signal,ELF3,"1.18 fold enrichment (6-mer frequency, TF over GST control)"
same,binding signal,CRX,"1.47 fold enrichment (6-mer frequency, TF over GST control)"
same,binding signal,ETV1,"1.24 fold enrichment (6-mer frequency, TF over GST control)"
